In the library only some 0.91% were active in any assay of this set; here they are far more common.
TRb SRC2 PPI = qHTS for Inhibitors of the Interaction of Thyroid Hormone Receptor and Steroid Receptor Coregulator 2. Thyroid hormone receptor beta (Homo sapiens), P10828. TRbeta-SRC2 peptide binding, fluorescence polarization; receptor liganded with 1 µM T3. Potency, µM (series often up to 106 µM), inactives show at the highest dose activity change, negative = inhibition, usual class: inhibitors. 0.065% of 280,000 active. AID 1469, 2008;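 further: plate controls were bound peptide for no effect and peptide without receptor for full effect; nearly all actives have a fitted effect of over 50% in size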
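Binding of a 20-amino-acid Texas Red SRC2 peptide (20 nM) to TRb ligand-binding domain (0.6 uM) with agonist T3 at 1 uM was followed by fluorescence polarization after a 5 hr room-temperature incubation.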
WRN inhibitor = qHTS for Inhibitors of WRN Helicase. Bifunctional 3'-5' exonuclease/ATP-dependent helicase WRN (Homo sapiens), Q14191. Potency, µM (doses to about 114 µM), for the others: at the highest dose activity change, negative = inhibition, hits mostly inhibitors. WRN helicase unwinding, fluorescent forked duplex, kinetic. 0.46% of 360,000 active; further: nearly all actives have a fitted effect of over 55% in size
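Screening of the MLSMR collection measured strand separation of a quenched forked DNA duplex (100 nM) by 20 nM WRN with 2 mM ATP, all final. Compounds were preincubated with enzyme 15 min at room temperature.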
RECQ1 inh-1 = qHTS Assay for Inhibitors of RecQ-Like Dna Helicase 1 (RECQ1). Potency, µM (highest dose often 57.3 µM), without a hit: at the top dose activity, negative = inhibition, usual class: inhibitors. ATP-dependent DNA helicase Q1 (Homo sapiens), P46063. RECQ1 DNA unwinding, red fluorescence kinetic read. 0.54% of 240,000 active;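 further: plate controls were vehicle for no effect and no enzyme for full effect; nearly all actives have a fitted effect of over 30% in size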
Target sequence (P46063 whole entry, looked up): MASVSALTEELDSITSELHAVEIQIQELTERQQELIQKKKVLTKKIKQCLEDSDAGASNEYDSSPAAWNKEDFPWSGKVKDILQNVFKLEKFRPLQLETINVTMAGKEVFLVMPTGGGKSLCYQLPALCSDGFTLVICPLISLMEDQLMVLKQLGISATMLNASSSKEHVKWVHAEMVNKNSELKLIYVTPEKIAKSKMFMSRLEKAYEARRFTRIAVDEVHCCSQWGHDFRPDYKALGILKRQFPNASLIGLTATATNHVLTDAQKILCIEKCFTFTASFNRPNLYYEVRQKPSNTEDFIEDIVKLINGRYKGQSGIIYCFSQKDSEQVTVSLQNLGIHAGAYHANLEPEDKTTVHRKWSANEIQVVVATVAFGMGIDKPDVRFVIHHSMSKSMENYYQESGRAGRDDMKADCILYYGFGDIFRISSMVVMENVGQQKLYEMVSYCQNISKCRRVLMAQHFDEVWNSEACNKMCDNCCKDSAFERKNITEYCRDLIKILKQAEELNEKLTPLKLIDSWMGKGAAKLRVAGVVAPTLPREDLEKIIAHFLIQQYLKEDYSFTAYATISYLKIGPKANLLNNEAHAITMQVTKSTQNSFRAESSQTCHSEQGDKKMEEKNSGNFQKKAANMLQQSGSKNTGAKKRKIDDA
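50 nM RECQ1T1 preincubated 15 min with compound in Tris pH 8.0 buffer with MgCl2, DTT, Tween-20 and 2.5 ug/ml poly(dI-dC); started with 200 nM TAMRA/BHQ-2 forked duplex and 2 mM ATP. Unwinding read as fluorescence (525/598 nm), two reads 2 h apart.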
APEX1 inh = qHTS Assay for Inhibitors of the Human Apurinic/apyrimidinic Endonuclease 1 (APE1); Potency, µM (titrated, usually from 65.8 µM), without a hit: at the top dose activity change, negative = inhibition, most hits filed as inhibitors; AID 2517, 2012; 0.35% of 350,000 active; recombinant APE1, TAMRA/BHQ-2 abasic DNA cleavage fluorescence;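 further: plate controls were vehicle for no effect and reference inhibitor for full effect; nearly all actives have a fitted effect of over 55% in size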
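Endonuclease cleavage of a quenched abasic-site DNA duplex (50 nM) by APE1 (0.75 nM) was tracked by TAMRA dequenching. Compounds were preincubated with enzyme 15 min at room temperature; data normalized to buffer-only and DMSO wells plus NSC13755 control.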
TR SRC2 fluor cs = Total Fluorescence Counterscreen for Inhibitors of the Interaction of Thyroid Hormone Receptor and Steroid Receptor Coregulator 2 | TRb/SRC2 Texas Red total fluorescence interference | Potency, µM (titrated, usually from 106 µM), inactives show top-dose fluorescence change, negative = quenching | 0.29% of 280,000 active | AID 1479, 2009; active means well fitted curve in either direction with a large enough effect; inconclusive means small, poorly fitted or top-dose-only effect
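Human TRb ligand-binding domain at 0.6 uM with 20 nM Texas Red SRC2 peptide in Tris buffer containing 1 uM T3 and 5% DMSO, incubated with compound 5 h at ambient temperature. Total fluorescence (555/632 nm) calculated as parallel + 2 × perpendicular.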
BLM inh = qHTS Assay for Inhibitors of Bloom's syndrome helicase (BLM) | recombinant BLM DNA unwinding, fluorescence dequenching | Potency, µM (highest dose often 56.1 µM), without a hit: at the top dose activity change, negative = inhibition, usual class: inhibitors | 0.2% of 350,000 active | AID 2528, 2010;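 further: plate controls were vehicle for no effect and no enzyme for full effect; nearly all actives have a fitted effect of over 35% in size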
RECQ1 inh conf = Confirmation qHTS Assay for Inhibitors of RecQ-Like Dna Helicase 1 (RECQ1); Potency, µM (top dose mostly 229 µM), inactives show at the top dose activity change, negative = inhibition, usual class: inhibitors; shares compounds with RECQ1 inh-1; AID 2708, 2010; RECQ1 helicase DNA unwinding, fluorescence; 28% of 610 active; further: nearly all actives have a fitted effect of over 45% in size
RECQ1 ADP FP = Counterscreen for RECQ1 Inhibitors: ADP Fluorescence Polarization Displacement Assay; shares compounds with RECQ1 inh-1; ADP fluorescence polarization displacement counterscreen; Potency, µM (series often up to 228 µM), for the others: at the highest dose activity change, negative = inhibition, most hits filed as inhibitors; 27% of 530 active; AID 2711, 2010; further: nearly all actives have a fitted effect of over 45% in size
RECQ1 inh-2 = Confirmation qHTS Assay for Inhibitors of RecQ-Like Dna Helicase 1 (RECQ1) - Round 2 Cherry Picks. shares compounds with RECQ1 inh-1. recombinant RECQ1 DNA unwinding, red fluorescence. Potency, µM (titrated, usually from 119 µM), for inactives: at the top dose activity, negative = inhibition, usual class: inhibitors. 15% of 1,100 active; further: nearly all actives have a fitted effect of over 50% in size
The depositor's hits bear a star; i = inactive; ? = inconclusive; / = no result shown; ! = a repeat was not active; [ ] = another dose, or the depositor's remark. Unless noted, the call rests on the fitted dose curve; in most records, active means well fitted curve in the direction sought with a large enough effect; inconclusive means small, poorly fitted or top-dose-only effect, or another doubt; inactive means no such curve, though single readings can be large; an effect the other way counts as inactive or inconclusive. Unless noted, on the % scale 0 is the no-effect control and ±100 the full control effect; potency means the concentration at half of the fitted maximal effect.

SMILES | TRb SRC2 PPI | WRN inhibitor | RECQ1 inh-1 | APEX1 inh | TR SRC2 fluor cs | BLM inh | RECQ1 inh conf | RECQ1 ADP FP | RECQ1 inh-2
COC(=O)c1sc2ccccc2c1NC(=O)c1ccc(S(=O)(=O)N2CC(C)CC(C)C2)cc1 (stereo unspecified) | 3.0% | -2.8% | -1.9% | 1.2% | -3.2% | 3.9% | 12.7% | -14.9% | /
CNC(C)[C@@H]1CC[C@@H](N)[C@@H](O[C@H]2[C@H](O)[C@@H](O[C@H]3OC[C@](C)(O)[C@H](NC)[C@H]3O)[C@H](N)C[C@@H]2N)O1 (stereo partly specified) | / | / | / | 3.1%[21 µM] | / | / | / | / | /
COc1ccc(/C(C)=N/NC(=O)CNC(=O)c2ccncc2)c(OC)c1 | / | 1.0% | / | -20.7% | / | 0.4% | / | / | /
Fc1ccc(Br)cc1 | -3.8%[201 µM] | / | / | / | 1.0%[201 µM] | / | / | / | /
CNc1oc(-c2cccc(Br)c2)nc1C#N | / | / | / | 25.4% | / | / | / | / | /
CC1COCc2cc3c(cc21)C(C)(C)C(C)C3(C)C (stereo unspecified) | 4.7%[201 µM] | / | / | / | -2.1%[201 µM] | / | / | / | /
CC(C)(C)c1ccc(C(=O)CS(=O)(=O)c2ccccc2)cc1 | -1.7% | 1.1% | ? | 14.2% | 0.9% | -6.5% | / | / | -14.6%
CCOC(=O)C1Nc2ccc(C)cc2C2C=CCC12 (stereo unspecified) | / | -7.4% | / | / | / | / | / | / | /
O=C(/C=C/c1ccc2c(c1)OCO2)Nc1nc(-c2ccccc2)cs1 | 9.1% | -12.1% | 1.41µM* | 8.9% | -0.9% | -10.9% | -3.2%[114 µM] | 6.4%[91.9 µM] | ?
CC(C)N=c1scc(-c2ccco2)n1/N=C/c1ccc(O)c(O)c1 | -0.2% | -14.5% | i | -1.1% | -1.2% | -13.4% | / | / | /
O=C1c2nc3cc(-c4ccco4)[nH]n3c(=O)c2CN1Cc1ccccc1 | 7.4% | ? | 11.2µM* | -4.1% | -7.6% | ? | ? | 63.1µM* | -9.8%
C=CC(C)(C)c1c(O)c(CC=C(C)C)c(O)c2c(=O)c3ccc(O)c(O)c3oc12 | / | -11.8% | / | / | / | / | / | / | /
Cc1ccccc1NS(=O)(=O)c1cc(C(=O)N2CCc3ccccc3C2)ccc1C | -12.4% | -8.9% | ? | -3.8% | -0.6% | -7.5% | / | / | -8.4%
Cn1c(CO)cnc1S(=O)(=O)Cc1ccc(Cl)cc1 | -2.0% | 0.5% | ? | 11.8% | -0.5% | -0.3% | / | / | -9.9%
COc1ccc(NC(=O)CN(C)CC(=O)N2CCCCCC2)cc1 | / | -16.4% | / | 6.1% | / | / | / | / | /
O=C1N/C(=N\S(=O)(=O)Cc2ccccc2)S/C1=C/c1cc([N+](=O)[O-])ccc1O | 2.0% | -26.6% | 13.0% | -1.5% | -18.8% | -6.4% | 19.6% | -2.3% | /
Nc1ccc(-c2nc3ccc(C(=O)O)cc3s2)cc1 | 13.3% | -20.4% | ? | ? | -26.7% | -5.0% | / | / | -28.4%
O=C(N/N=C/c1ccc[nH]1)c1ccccc1O | -6.5% | -0.5% | 3.55µM* | 17.8% | -2.1% | -4.4% | 7.6%[114 µM] | 13.5%[91.9 µM] | /
Oc1ccc(Nc2ccccc2)cc1 | 9.1%[201 µM] | / | / | / | -2.6%[201 µM] | / | / | / | /
COc1ccc(C2c3cccn3CCN2S(=O)(=O)c2ccccc2[N+](=O)[O-])cc1OC (stereo unspecified) | 0.6% | / | / | / | 0.8% | -1.7% | / | / | /
C=Cc1c(C)c2cc3nc(cc4[nH]c(cc5nc(cc1[nH]2)C(C)=C5CCC(=O)OC)c(CCC(=O)O)c4C)[C@@]1(C)C3=CC=C(C(=O)OC)[C@H]1C(=O)OC | / | / | / | -0.1%[21 µM] | / | / | / | / | /
O=C1CSc2ccc(S(=O)(=O)NCc3ccccc3Cl)cc2N1 | / | -6.3% | / | -2.1% | / | 0.2% | / | / | /
Cc1cccc(OCC(=O)OCC(=O)NCC2CCCO2)c1C (stereo unspecified) | / | 6.0% | / | -5.6% | / | / | / | / | /
O=C(CCc1ccc(O)cc1)c1c(O)cc(O)cc1O | ? | -3.4% | 12.6µM*! | -5.7% | -1.1% | -14.6% | / | / | -13.3%
COc1ccc(OC)c(Nc2nn3c(=O)c4ccccc4nc3s2)c1 | / | / | / | -23.9% | / | / | / | / | /
SMILES | TRb SRC2 PPI | WRN inhibitor | RECQ1 inh-1 | APEX1 inh | TR SRC2 fluor cs | BLM inh | RECQ1 inh conf | RECQ1 ADP FP | RECQ1 inh-2
Cc1ccc(N2CC(=O)N(CC(=O)O)C2=O)cc1 | -2.7% | 7.4% | -4.3% | 2.3% | 1.3% | 1.1% | / | / | /
Cc1oc(C)c2c(=O)ccc3c(c12)OC(N)=C(C#N)C3c1ccccc1Cl (stereo unspecified) | -6.8% | -32.9% | ? | 1.0% | 13.3% | ? | / | / | -21.1%
c1cncc(CNc2nc(-c3ccoc3)nc3ccccc23)c1 | -2.2% | / | -19.8% | 0.4% | -2.2% | -13.8% | / | / | /
COc1cc(C(=O)Nc2ccc3c(c2)C(=O)N(CCC(=O)O)C3=O)cc(OC)c1OC | 13.1% | -26.1% | -1.6% | -8.0% | -3.3% | 3.2% | / | / | /
Cc1ccc(NC(=O)c2ccc(OCc3c(C)noc3C)cc2)cc1 | 3.0% | / | 10.4% | -8.8% | -0.5% | -1.4% | 3.9% | 50.1µM* | /
Cc1noc(C)c1COc1ccc(C(=O)Nc2cccnc2)cc1 | 2.2% | -21.7% | 0.891µM* | -7.7% | -1.0% | -18.8% | 56.2µM* | 126µM* | -31.9%
CC(C)=C1C(=O)NN(c2ccc(F)c(Cl)c2)C1=O | -3.8% | ? | 31.6µM* | -3.2% | -2.4% | -1.8% | / | / | -12.2%

High-throughput results (PubChem BioAssay)
